Laboratory results: the supplement of paper PMC10127200
Several values for one entry are separate records, joined by “and”; a condition that tells them apart may be missing. Identical values can stand only once. Counter-ions that a name gives are not always drawn.

What was measured:
Test in all cases: Euclidean distance of Cell Painting phenotypic profile (signed KS, 77 features) to DMSO centroid (dimensionless distance); 5 or 10 uM (library dependent); higher = stronger phenotypic change vs DMSO (phenoactivity)
Details in all cases: 48 h
786-O = system: 786-O
Procedure, shortened: (§1)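 Phenoactivity is computed as Euclidean distance to the median vehicle profile. The profiles, drawn from 77 Harmony features scored as signed Kolmogorov-Smirnov statistics versus same-plate vehicle wells, were corrected for plate position, correlation-weighted and replicate-averaged at the top dose. Stained cells were imaged confocally at 20X (9 fields/well) after 48 h with library compounds at 10 or 5 uM, 0.1% DMSO final, in five cancer lines and a healthy fibroblast line.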

A549 = system: A549
Procedure, shortened: as §1

DU145 = system: DU145
Procedure, shortened: as §1

FB = system: FB
Procedure, shortened: as §1

HEPG2 = system: HEPG2
Procedure, shortened: as §1

OVCAR4 = system: OVCAR4
Procedure, shortened: as §1

SMILES | Euclidean distance (786-O) | Euclidean distance (A549) | Euclidean distance (DU145) | Euclidean distance (FB) | Euclidean distance (HEPG2) | Euclidean distance (OVCAR4)
CN(C)CCOc1ccc(/C(=C(/CCCl)c2ccccc2)c2ccccc2)cc1 [Toremifene Citrate] | 1.72 | 1.56 | 1.81 | 1.97 | 2.79 | 2.17
C[C@H]1C[C@H]2[C@@H]3CCC4=CC(=O)C=C[C@]4(C)[C@@]3(F)[C@@H](O)C[C@]2(C)[C@@]1(O)C(=O)CO [Betamethasone] | 1.28 | 2.01 | 2.37 | 1.68 | 0.663 | 2
CN[C@@H]1[C@H](O[C@H]2[C@H](O[C@H]3[C@H](O)[C@@H](O)[C@H](NC(=N)N)[C@@H](O)[C@@H]3NC(=N)N)O[C@@H](C)[C@]2(O)CO)O[C@@H](CO)[C@H](O)[C@H]1O [Dihydrostreptomycin sulfate] | 0.936 | 1.12 | 0.563 | 1.25 | 0.549 | 1.33
COc1ccc(NS(=O)(=O)c2sc3ccc(Cl)cc3c2C)cc1N1CCNCC1 | 2.31 | 1.39 | 1.12 | 1.13 | 1.35 | 1.29
OC(Cn1cncn1)(Cn1cncn1)c1ccc(F)cc1F [Fluconazole] | 1.5 | 1.3 | 1.41 | 1.35 | 0.443 | 1.44
c1ccc2c(Oc3nc(Nc4ccc(N5CCOCC5)cc4)c4ncn(C5CCCCC5)c4n3)cccc2c1 [Purmorphamine] | 1.93 | 1.81 | 0.922 | 0.758 | 1.17 | 1.94
C[C@]12CCC(=O)C=C1CC[C@@H]1[C@@H]2C(=O)C[C@@]2(C)[C@H]1CC[C@]2(O)C(=O)CO [Cortisone] | 1.73 | 0.941 | 1.11 | 1.27 | 0.411 | 1
OC[C@H]1O[C@@H](Oc2ccc(O)cc2)[C@H](O)[C@@H](O)[C@@H]1O [Arbutin] | 1.12 | 0.916 | 2.06 | 0.914 | 0.919 | 1.73
C[C@]12CC[C@@H]3c4ccc(O)cc4CC[C@H]3[C@@H]1C[C@@H](O)[C@@H]2O [Estriol] | 1.2 | 0.835 | 1.5 | 0.871 | 0.511 | 1.2
O=C(N/N=C/c1ccc([N+](=O)[O-])o1)c1ccc(O)cc1 [Nifuroxazide] | 1.64 | 1.52 | 0.846 | 1.33 | 2.82 | 1.2
NC(=O)Nc1sc(-c2ccc(F)cc2)cc1C(N)=O | 1.85 | 1.8 | 2.12 | 3.25 | 0.991 | 1
Cc1cc2ncnn2cc1Nc1ncc2c(n1)n(C1CCOCC1)c(=O)n2C | 1.35 | 1.07 | 1.33 | 1.79 | 0.714 | 0.718
COc1cc(Cc2cnc(N)nc2N)cc(OC)c1OC [Trimethoprim] | 1.42 | 0.849 | 0.917 | 1.39 | 0.86 | 1.12
NC(=O)N1c2ccccc2C=Cc2ccccc21 [Carbamazepine] | 1.69 | 0.483 | 1.26 | 0.984 | 1.28 | 1.59
Oc1ccc(OC2CCCCO2)cc1 (stereo not drawn) [Deoxyarbutin] | 1.11 | 0.699 | 1.16 | 1.24 | 1.02 | 1.45
CCOC(=O)C1=C(C)NC(C)=C(C(=O)OCC)C1c1ccccc1/C=C/C(=O)OC(C)(C)C [Lacidipine] | 0.955 | 0.916 | 1.62 | 1.14 | 0.707 | 1.15
CN(C)CCOC(=O)C(c1ccccc1)C1(O)CCCC1 (stereo not drawn) [Cyclopentolate Hydrochloride] | 1.16 | 0.28 | 0.841 | 1.15 | 0.601 | 1.57
C[C@H](CCC(=O)NCCS(=O)(=O)O)[C@H]1CC[C@H]2[C@@H]3[C@@H](O)C[C@@H]4C[C@H](O)CC[C@]4(C)[C@H]3CC[C@]12C [Tauroursodeoxycholic Acid (TUDCA)] | 0.663 | 1.8 | 0.772 | 1.04 | 0.686 | 1.23
COCCCC/C(=N\OCCN)c1ccc(C(F)(F)F)cc1 [Fluvoxamine maleate] | 1.27 | 0.895 | 0.762 | 1.25 | 1.1 | 1.58
[O-][n+]1cccc(-c2nc3c(Cl)cccc3cc2[C@@H](Nc2ncnc3cccnc23)C(F)(F)F)c1 [Seletalisib (UCB-5857)] | 1.2 | 0.825 | 1.4 | 1.69 | 1.73 | 2.03
COCCc1ccc(OCC(O)CNC(C)C)cc1 (stereo not drawn) [Metoprolol Tartrate] | 0.573 | 0.762 | 0.69 | 0.67 | 0.507 | 0.885
CC[C@@H]1C(=O)N(C)c2cnc(Nc3ccc(C(=O)N[C@H]4CC[C@H](N5CCN(CC6CC6)CC5)CC4)cc3OC)nc2N1C(C)C [Volasertib (BI 6727)] | 4.44 | 4.28 | 4.03 | 5.55 | 3.66 | 4.01
COC(=O)c1cc(OC)c2c(c1-c1c(CO)cc(OC)c3c1OCO3)OCO2 [Bicyclol] | 1.47 | 0.509 | 2.55 | 0.898 | 1.1 | 1.06
CC(=O)c1c(C)c2cnc(Nc3ccc(N4CCNCC4)cn3)nc2n(C2CCCC2)c1=O | 5.92 and 5.88 | 3.42 and 3.04 | 5.03 and 4.42 | 6.3 and 5.78 | 5.39 and 4.73 | 5.52 and 5.47

SMILES | Euclidean distance (786-O) | Euclidean distance (A549) | Euclidean distance (DU145) | Euclidean distance (FB) | Euclidean distance (HEPG2) | Euclidean distance (OVCAR4)
Cc1ccc(S(=O)(=O)NC(=O)NN2CC3CCCC3C2)cc1 (stereo not drawn) [Gliclazide] | 1.36 | 0.771 | 1.24 | 1.14 | 1.07 | 1.65
C1COC(NC(C2CC2)C2CC2)=N1 [Rilmenidine Phosphate] | 1.48 | 0.742 | 1.06 | 1.07 | 1.13 | 1.02
COc1ccccc1OCCNCC(O)COc1cccc2[nH]c3ccccc3c12 (stereo not drawn) [Carvedilol Phosphate] | 2.5 | 2.28 | 1.98 | 1.66 | 2.55 | 1.81
O=C(Nc1ccc(-c2ccnc(Nc3ccc(N4CCOCC4)cc3)n2)cc1)C1CCCN1 (stereo not drawn) | 0.834 | 1.49 | 1.24 | 1.52 | 1.48 | 0.844
CN(C)CCC(c1ccc(Br)cc1)c1ccccn1 (stereo not drawn) [Brompheniramine hydrogen maleate] | 1.21 | 0.63 | 1.13 | 1.18 | 0.5 | 1.36
CCOc1ccc2nc(S(N)(=O)=O)sc2c1 [Ethoxzolamide] | 0.892 | 0.718 | 1.34 | 1.35 | 1.09 | 0.937
COc1ccc(C[C@H](NC(=O)[C@H](C)NC(=O)CN2CCOCC2)C(=O)N[C@@H](Cc2ccccc2)C(=O)[C@@]2(C)CO2)cc1 | 5.28 | 4.5 | 5.11 | 5.13 | 5.18 | 6.2
Nc1ncnc2c1c(-c1cccc(OCc3ccccc3)c1)cn2C1CC(CN2CCCC2)C1 (stereo not drawn) | 2.84 | 3.18 | 2.28 | 3.95 | 3.36 | 1.87
O=C(O)C1(c2ccc(-c3ccc(Cl)c(Cl)c3)c(F)c2)CC1 | 0.785 | 1.02 | 1.42 | 1.35 | 1.17 | 1.72
N[C@H]1CONC1=O [L-Cycloserine] | 0.838 | 0.531 | 1.03 | 1.02 | 0.788 | 1.56
Cn1c(=O)c(F)c(Nc2ccc(I)cc2F)c2c(=O)n(C[C@@H](O)CO)cnc21 | 3.48 | 2.45 | 3.23 | 4.03 | 2.21 | 2.01
CCOC(=O)[C@H](CCc1ccccc1)N[C@@H](C)C(=O)N1CCC[C@H]1C(=O)O [Enalapril Maleate] | 1.04 | 0.697 | 0.694 | 0.816 | 0.78 | 1.28
CN(C)C(=O)c1ccc(S(=O)(=O)c2ccc(NC(=O)[C@@](C)(O)C(F)(F)F)c(Cl)c2)cc1 | 0.701 | 1.81 | 0.801 | 0.955 | 2 | 0.57
Cc1ccc(/C(=C\CN2CCCC2)c2ccccn2)cc1 [Triprolidine Hydrochloride] | 0.627 | 0.986 | 0.542 | 1.16 | 1.31 | 1.02
CNC(=O)c1cc(Oc2ccc3nc(N[C@@H]4CCCC[C@H]4O)sc3c2)ccn1 | 0.859 | 1.04 | 1.3 | 1.9 | 0.898 | 1.22
CO[C@H]1C[C@H](O[C@@H]2/C(C)=C/C[C@@H]3C[C@@H](C[C@]4(CC[C@H](C)[C@@H](C5CCCCC5)O4)O3)OC(=O)[C@@H]3C=C(C)/C(=N/O)[C@H]4OC/C(=C\C=C\[C@@H]2C)[C@]43O)O[C@@H](C)[C@@H]1O [Selamectin] | 1.94 | 3.16 | 6.67 | 1.24 | 0.681 | 1.04
CC[C@H]1OC(=O)[C@H](C)[C@@H](O[C@H]2C[C@@](C)(OC)[C@@H](O)[C@H](C)O2)[C@H](C)[C@@H](O[C@@H]2O[C@H](C)C[C@H](N(C)C)[C@H]2O)[C@](C)(O)C[C@@H](C)CN(C)[C@H](C)[C@@H](O)[C@]1(C)O [Azithromycin] | 0.885 | 0.638 | 1.38 | 1.53 | 2.1 | 1.08
CC(C(O)c1ccc(O)cc1)N1CCC(Cc2ccccc2)CC1 (stereo not drawn) [Ifenprodil Tartrate] | 0.976 | 0.88 | 0.955 | 1.22 | 0.958 | 0.965
O=C([O-])c1ccccc1O.[Na+] [Sodium salicylate] | 0.657 | 0.529 | 0.888 | 0.714 | 0.709 | 0.92
Cn1cncc1[C@@](N)(c1ccc(Cl)cc1)c1ccc2c(c1)c(-c1cccc(Cl)c1)cc(=O)n2C [Tipifarnib] | 2.23 | 2.94 | 2.5 | 2.31 | 1.91 | 2.15
CC(=O)O/N=C1\C(=O)N(Cc2cc(Cl)ccc2Cl)c2ccc(Cl)cc21 | 0.757 | 0.621 | 0.687 | 0.682 | 0.571 | 1.34
Cc1nc(C)c(C)nc1C [Ligustrazine hydrochloride] | 0.557 | 0.605 | 0.684 | 0.693 | 0.523 | 0.693
COc1ccc(CCNCC(O)COc2cccc(C)c2)cc1OC (stereo not drawn) [Bevantolol hydrochloride] | 1.02 | 0.717 | 1.07 | 1.21 | 0.573 | 1.03
CCCCCCCCN=C(N)NC(N)=NCc1ccc(Cl)c(Cl)c1 [Olanexidine Hydrochloride semihydrate] | 5.91 | 4.86 | 6.25 | 6.15 | 3.98 | 5.78
